Results as given in the supplement of paper PMC8728848.
The sample as a whole holds a higher share of the strongest signals than the screen did.

Legend:
Assay in all cases: glycan array binding signal (z-score within array); higher = stronger binding
Details in all cases: glycan notation: IUPAC condensed, linker removed
[1] = biological target: Fuc(a1-2)Gal(b1-3)GalNAc(b1-3)Gal
In short: (§1)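 The binding signal is a Z-score computed within each array. Data were drawn from 3228 arrays in the Consortium for Functional Glycomics database, restricted to those with a known protein sequence. Scores were averaged over arrays of the same protein sequence at different concentrations or buffers, and over linkers, and negative values can be taken as non-binding.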

[2] = biological target: Fuc(a1-2)Gal(b1-3)GlcNAc(b1-3)[Neu5Ac(a2-6)Gal(b1-4)GlcNAc(b1-6)]Gal(b1-4)Glc
In short: as §1

[3] = biological target: Fuc(a1-2)[GalNAc(a1-3)]Gal(b1-3)GlcNAc(b1-2)Man(a1-3)[Fuc(a1-2)[GalNAc(a1-3)]Gal(b1-3)GlcNAc(b1-2)Man(a1-6)]Man(b1-4)GlcNAc(b1-4)GlcNAc
In short: as §1

[4] = biological target: Fuc(a1-2)[GalNAc(a1-4)]Gal(b1-4)GlcNAc
In short: as §1

[5] = biological target: Fuc(a1-3)[Gal(b1-4)]GlcNAc(b1-2)Man(a1-3)[Fuc(a1-3)[Gal(b1-4)]GlcNAc(b1-2)Man(a1-6)]Man(b1-4)GlcNAc(b1-4)[Fuc(a1-6)]GlcNAc
In short: as §1

[6] = biological target: Fuc(a1-3)[Gal(b1-4)]GlcNAc(b1-3)GalNAc
In short: as §1

[7] = biological target: Gal(a1-2)Gal
In short: as §1

[8] = biological target: Gal(a1-3)Gal(b1-3)GlcNAc
In short: as §1

[9] = biological target: Gal(a1-3)Gal(b1-3)[Fuc(a1-4)]GlcNAc(b1-2)Man(a1-3)[Gal(a1-3)Gal(b1-3)[Fuc(a1-4)]GlcNAc(b1-2)Man(a1-6)]Man(b1-4)GlcNAc(b1-4)GlcNAc
In short: as §1

[10] = biological target: Gal(a1-3)Gal(b1-4)GlcNAc(b1-2)Man
In short: as §1

[11] = biological target: Gal(a1-3)[Gal(a1-4)]Gal(b1-4)GlcNAc
In short: as §1

[12] = biological target: Gal(b1-2)Gal
In short: as §1

[13] = biological target: Gal(b1-3)Gal
In short: as §1

[14] = biological target: Gal(b1-3)GlcNAc(b1-2)Man(a1-3)[GlcNAc(b1-4)][Gal(b1-3)GlcNAc(b1-2)Man(a1-6)]Man(b1-4)GlcNAc(b1-4)GlcNAc
In short: as §1

[15] = biological target: Gal(b1-3)GlcNAc(b1-3)Gal(b1-4)[Fuc(a1-3)]GlcNAc
In short: as §1

[16] = biological target: Gal(b1-3)[Fuc(a1-4)]GlcNAc(b1-2)Man
In short: as §1

[17] = biological target: Gal(b1-3)[Fuc(a1-4)]GlcNAc(b1-2)Man(a1-3)[Gal(b1-3)[Fuc(a1-4)]GlcNAc(b1-2)Man(a1-6)]Man(b1-4)GlcNAc(b1-4)[Fuc(a1-6)]GlcNAc
In short: as §1

[18] = biological target: Gal(b1-4)Gal
In short: as §1

[19] = biological target: Gal(b1-4)GlcNAc(b1-3)Gal(b1-4)GlcNAc(b1-3)Gal(b1-4)GlcNAc
In short: as §1

[20] = biological target: Gal(b1-4)GlcNAc(b1-3)Gal(b1-4)GlcNAc(b1-3)Gal(b1-4)GlcNAc(b1-3)Gal(b1-4)GlcNAc(b1-2)Man(a1-3)[Gal(b1-4)GlcNAc(b1-3)Gal(b1-4)GlcNAc(b1-3)Gal(b1-4)GlcNAc(b1-3)Gal(b1-4)GlcNAc(b1-2)Man(a1-6)]Man(b1-4)GlcNAc(b1-4)[Fuc(a1-6)]GlcNAc
In short: as §1

[21] = biological target: Gal(b1-4)GlcNAc(b1-3)Gal(b1-4)GlcNAc(b1-3)[Gal(b1-4)GlcNAc(b1-3)Gal(b1-4)GlcNAc(b1-6)]GalNAc
In short: as §1

[22] = biological target: Gal(b1-4)GlcNAc(b1-3)Gal(b1-4)[Fuc(a1-3)]GlcNAc(b1-3)Gal(b1-4)[Fuc(a1-3)]GlcNAc
In short: as §1

[23] = biological target: Gal3S(b1-4)Glc
In short: as §1

[24] = biological target: Gal3S(b1-4)[Fuc(a1-3)]GlcNAc6S
In short: as §1

[25] = biological target: Gal3S6S(b1-4)GlcNAc
In short: as §1

[26] = biological target: Gal4S6S(b1-4)GlcNAc
In short: as §1

[27] = biological target: Gal6S(b1-4)GlcNAc6S
In short: as §1

[28] = biological target: GalNAc(a1-3)GalNAc(b1-3)Gal(a1-4)Gal(b1-4)GlcNAc
In short: as §1

[29] = biological target: GalNAc(b1-4)GlcNAc6S
In short: as §1

[30] = biological target: GlcA(b1-6)Gal
In short: as §1

[31] = biological target: GlcNAc(a1-4)Gal(b1-4)GalNAc
In short: as §1

[32] = biological target: GlcNAc(b1-3)Gal(b1-4)GlcNAc(b1-3)Gal(b1-4)GlcNAc(b1-2)[GlcNAc(b1-3)Gal(b1-4)GlcNAc(b1-3)Gal(b1-4)GlcNAc(b1-6)]Man(a1-6)[GlcNAc(b1-3)Gal(b1-4)GlcNAc(b1-3)Gal(b1-4)GlcNAc(b1-2)Man(a1-3)]Man(b1-4)GlcNAc(b1-4)[Fuc(a1-6)]GlcNAc
In short: as §1

[33] = biological target: Man(a1-2)Man(a1-2)Man(a1-3)Man
In short: as §1

[34] = biological target: Man(a1-2)Man(a1-3)[Man(a1-6)]Man(a1-6)[Man(a1-2)Man(a1-3)]Man(b1-4)GlcNAc(b1-4)GlcNAc
In short: as §1

[35] = biological target: Man(a1-6)Man
In short: as §1

[36] = biological target: Neu5Ac(a2-3)Gal(b1-3)GlcNAc(b1-2)Man
In short: as §1

[37] = biological target: Neu5Ac(a2-3)Gal(b1-3)GlcNAc(b1-2)Man(a1-3)[GlcNAc(b1-4)][Neu5Ac(a2-3)Gal(b1-3)GlcNAc(b1-2)Man(a1-6)]Man(b1-4)GlcNAc(b1-4)GlcNAc
In short: as §1

[38] = biological target: Neu5Ac(a2-3)Gal(b1-3)GlcNAc(b1-6)GalNAc
In short: as §1

[39] = biological target: Neu5Ac(a2-3)Gal(b1-3)GlcNAc6S
In short: as §1

[40] = biological target: Neu5Ac(a2-3)Gal(b1-3)[Neu5Ac(a2-6)]GalNAc
In short: as §1

[41] = biological target: Neu5Ac(a2-3)Gal(b1-3)[Neu5Ac(a2-6)]GlcNAc(b1-3)[Fuc(a1-3)[Gal(b1-4)]GlcNAc(b1-6)]Gal(b1-4)Glc
In short: as §1

[42] = biological target: Neu5Ac(a2-3)Gal(b1-4)Glc
In short: as §1

[43] = biological target: Neu5Ac(a2-3)Gal(b1-4)GlcNAc(b1-2)[Neu5Ac(a2-3)Gal(b1-4)GlcNAc(b1-6)]Man(a1-6)[Neu5Ac(a2-3)Gal(b1-4)GlcNAc(b1-2)Man(a1-3)][GlcNAc(b1-4)]Man(b1-4)GlcNAc(b1-4)GlcNAc
In short: as §1

[44] = biological target: Neu5Ac(a2-3)Gal(b1-4)GlcNAc(b1-3)Gal(b1-4)GlcNAc
In short: as §1

[45] = biological target: Neu5Ac(a2-3)Gal(b1-4)GlcNAc(b1-3)[Neu5Ac(a2-3)Gal(b1-4)GlcNAc(b1-6)]GalNAc
In short: as §1

[46] = biological target: Neu5Ac(a2-3)Gal(b1-4)GlcNAc(b1-6)[Gal(b1-3)]GalNAc
In short: as §1

[47] = biological target: Neu5Ac(a2-6)Gal
In short: as §1

[48] = biological target: Neu5Ac(a2-6)Gal(b1-4)Glc
In short: as §1

[49] = biological target: Neu5Ac(a2-6)Gal(b1-4)GlcNAc
In short: as §1

[50] = biological target: Neu5Ac(a2-6)Gal(b1-4)GlcNAc(b1-2)[Neu5Ac(a2-6)Gal(b1-4)GlcNAc(b1-6)]Man(a1-6)[Neu5Ac(a2-6)Gal(b1-4)GlcNAc(b1-2)Man(a1-3)][GlcNAc(b1-4)]Man(b1-4)GlcNAc(b1-4)GlcNAc
In short: as §1

[51] = biological target: Neu5Ac(a2-6)Gal(b1-4)GlcNAc(b1-3)GalNAc
In short: as §1

[52] = biological target: Neu5Ac(a2-6)GalNAc(b1-4)GlcNAc
In short: as §1

[53] = biological target: Neu5Ac(a2-8)Neu5Ac(a2-3)Gal(b1-4)Glc
In short: as §1

[54] = biological target: Neu5Ac(a2-8)Neu5Ac(a2-3)Gal(b1-4)GlcNAc
In short: as §1

[55] = biological target: Neu5Ac(a2-8)Neu5Ac(a2-8)Neu5Ac(a2-8)Neu5Ac(a2-3)[GalNAc(b1-4)]Gal(b1-4)Glc
In short: as §1

[56] = biological target: Neu5Ac9Ac(a2-3)Gal(b1-3)GlcNAc
In short: as §1

[57] = biological target: Neu5Gc(a2-3)Gal(b1-3)[Fuc(a1-4)]GlcNAc
In short: as §1

[58] = biological target: Neu5Gc(a2-3)Gal(b1-4)GlcNAc(b1-3)Gal(b1-4)GlcNAc(b1-2)Man(a1-3)[Neu5Gc(a2-3)Gal(b1-4)GlcNAc(b1-3)Gal(b1-4)GlcNAc(b1-2)Man(a1-6)]Man(b1-4)GlcNAc(b1-4)GlcNAc
In short: as §1

[59] = biological target: Neu5Gc(a2-6)GalNAc
In short: as §1

[60] = biological target: Neu5Gc(a2-8)Neu5Gc(a2-3)Gal(b1-4)GlcNAc(b1-3)Gal(b1-4)GlcNAc
In short: as §1

B1: Arath Fbox LD (Arabidopsis thaliana) (protein)
chain: EFSVWLEKASGKRCLMLSAMNLSIIWGDNPQYWQWIPIPESRFEKVAKLRDVCWFEIRGRTNTRVLSPRTRYSAYIVFKGVDKCYGFQNVAIEAAVGVVGQEPSRRLICFSEAIRRGRRNVVKPKQREDGWMEIELGEFFNDGGIMDNDEIEMSALETKQLNRKCGLIIQGIEIRPAKILAAASFLEQKLISEEDLNSAVDHHHHHH
- glycan array binding signal (z-score) [1]: -0.344
- glycan array binding signal (z-score) [2]: -0.52
- glycan array binding signal (z-score) [3]: -0.597
- glycan array binding signal (z-score) [4]: 0.47
- glycan array binding signal (z-score) [5]: 2.04
- glycan array binding signal (z-score) [6]: -0.455
- glycan array binding signal (z-score) [7]: -0.171
- glycan array binding signal (z-score) [8]: 9.37
- glycan array binding signal (z-score) [9]: 2.84
- glycan array binding signal (z-score) [10]: -0.233
- glycan array binding signal (z-score) [11]: 1.55
- glycan array binding signal (z-score) [12]: 2.67
- glycan array binding signal (z-score) [13]: -0.517
- glycan array binding signal (z-score) [14]: -0.473
- glycan array binding signal (z-score) [15]: -0.574
- glycan array binding signal (z-score) [16]: 4.02
- glycan array binding signal (z-score) [17]: 2.55
- glycan array binding signal (z-score) [18]: 1.31
- glycan array binding signal (z-score) [19]: 0.403
- glycan array binding signal (z-score) [20]: -0.558
- glycan array binding signal (z-score) [21]: -0.532
- glycan array binding signal (z-score) [22]: -0.413
- glycan array binding signal (z-score) [23]: 4.4
- glycan array binding signal (z-score) [24]: 3.79
- glycan array binding signal (z-score) [25]: 2.51
- glycan array binding signal (z-score) [26]: -0.39
- glycan array binding signal (z-score) [27]: 0.739
- glycan array binding signal (z-score) [28]: -0.368
- glycan array binding signal (z-score) [29]: -0.574
- glycan array binding signal (z-score) [30]: 1.15
- glycan array binding signal (z-score) [31]: 0.26
- glycan array binding signal (z-score) [32]: 0.126
- glycan array binding signal (z-score) [33]: -0.56
- glycan array binding signal (z-score) [34]: -0.337
- glycan array binding signal (z-score) [35]: 2.7
- glycan array binding signal (z-score) [36]: 2.03
- glycan array binding signal (z-score) [37]: -0.462
- glycan array binding signal (z-score) [38]: -0.64
- glycan array binding signal (z-score) [39]: -0.302
- glycan array binding signal (z-score) [40]: -0.264
- glycan array binding signal (z-score) [41]: -0.662
- glycan array binding signal (z-score) [42]: -0.473
- glycan array binding signal (z-score) [43]: -0.407
- glycan array binding signal (z-score) [44]: -0.587
- glycan array binding signal (z-score) [45]: -0.595
- glycan array binding signal (z-score) [46]: -0.599
- glycan array binding signal (z-score) [47]: 2.83
- glycan array binding signal (z-score) [48]: 0.791
- glycan array binding signal (z-score) [49]: -0.052
- glycan array binding signal (z-score) [50]: 0.015
- glycan array binding signal (z-score) [51]: -0.324
- glycan array binding signal (z-score) [52]: -0.53
- glycan array binding signal (z-score) [53]: -0.516
- glycan array binding signal (z-score) [54]: -0.254
- glycan array binding signal (z-score) [55]: 0.508
- glycan array binding signal (z-score) [56]: 3.71
- glycan array binding signal (z-score) [57]: -0.502
- glycan array binding signal (z-score) [58]: -0.554
- glycan array binding signal (z-score) [59]: -0.28
- glycan array binding signal (z-score) [60]: -0.404
